Bioassay records (PubChem BioAssay)
A selection: hits, their analogues and other compounds. The true share with any hit is near 3.7%.
esBAF inh: blocks esBAF chromatin remodeling in mouse ES cells; 350,000 compounds, 2% hits; Bmi1-luciferase knock-in reporter, 24 h; 100% = twice the neutral-well signal; reporter increase, % at 12.5 µM; in the data active = activation above about 40%; inconclusive = no clear call, values can overlap the other calls;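 also: 0% = median of the plate's neutral control wells and 100% = double that signal; a rise in the Bmi1 reporter signal indicates esBAF inhibition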
MITF act: MITF TRPM1 promoter activation in melanoma cells; SK-MEL-5 TRPM1-promoter luciferase, 24 h; % of positive control, neutral wells = 0; activation, % at 12.5 µM; 300,000 compounds, 0.75% hits; AID 588334;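 active = mean activation of at least 80% with every replicate also reaching 80%; inconclusive = mean reaches 80% but some replicate falls short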;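 also: 0% = neutral control wells and 100% = parthenolide positive control wells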
Wnt bcat act: Wnt/beta-catenin pathway activation. Wnt/beta-catenin reporter cell assay, activator, plate reader. activation, % at 9.35 µM. 300,000 compounds, 1.2% hits. AID 743398; in the data active = activation above about 30%, passing the limit was not always enough; inconclusive = no clear call, values can overlap the other calls;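 also: 0% = neutral control wells and 100% = positive control wells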
rRNA inh HTS: inhibitors of bacterial rRNA selective over humanized ribosomes; E. coli WT GFP vs humanized-ribosome RFP mutants, fluorescence, 24 h; stronger effect = lower value; DMSO median 0, no signal -100; GFP signal change (wild-type ribosome), % (concentration not given with the values); 350,000 compounds, 1.6% hits; AID 720706;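 active = significant combined selectivity score with lowered wild-type GFP, culture density cut under 30%, mutant RFP and density less affected; inactive = any of these conditions unmet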
AF4-AF9 inh: MLL-AF4/AF9 protein interaction inhibition. AlphaScreen, biotin-AF4 peptide binding to FLAG-AF9. inhibition, % at 10 µM. 350,000 compounds, 0.47% hits;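 active = every replicate reaching a set inhibition limit, whatever the replicate mean, cut at about 25% in these data; inconclusive = mean inhibition reaches that limit but some replicates miss it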;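 also: 0% = plate neutral control median and 100% = total signal loss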
Target sequence (P42568 whole entry, looked up): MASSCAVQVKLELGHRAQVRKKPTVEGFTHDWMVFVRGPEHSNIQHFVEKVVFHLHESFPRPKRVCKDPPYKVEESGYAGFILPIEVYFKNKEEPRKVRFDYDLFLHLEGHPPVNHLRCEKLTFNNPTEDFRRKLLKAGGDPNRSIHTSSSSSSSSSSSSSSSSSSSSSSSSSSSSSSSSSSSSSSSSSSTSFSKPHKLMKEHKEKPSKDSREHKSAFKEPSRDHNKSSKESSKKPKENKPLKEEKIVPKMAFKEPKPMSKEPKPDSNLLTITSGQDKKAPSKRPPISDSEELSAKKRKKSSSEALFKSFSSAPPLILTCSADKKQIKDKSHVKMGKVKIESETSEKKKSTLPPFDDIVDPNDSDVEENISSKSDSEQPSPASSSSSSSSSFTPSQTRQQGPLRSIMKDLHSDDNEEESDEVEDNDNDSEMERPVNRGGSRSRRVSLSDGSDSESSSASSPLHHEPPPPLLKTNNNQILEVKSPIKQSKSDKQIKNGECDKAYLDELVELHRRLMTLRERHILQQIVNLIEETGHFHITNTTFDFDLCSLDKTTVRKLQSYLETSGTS
An asterisk follows results filed as active; ? = inconclusive; · = no result shown.

SMILES	esBAF inh	MITF act	Wnt bcat act	rRNA inh HTS	AF4-AF9 inh
Cc1ccc(-n2c(C)cc(C)c(C#N)c2=O)cc1Cl	4	-2	-2	·	·
O=C(/C=C\c1ccco1)Oc1cccc2cccnc12	·	-12	40*	0	4
N#C/C(=C\c1c(Cl)cccc1Cl)c1nc2ccccc2[nH]1	10	-6	1	-51	-23
NC(=O)c1ccccc1NC(=O)CCc1ccccc1	48*	59	10	5	1
Cc1ccc(S(=O)(=O)Nc2ccc(O)c3ncccc23)cc1	-12	-51	-11	-20	26*
Cc1ccccc1Cn1ccc(-c2ccc3c(c2)OCO3)n1	60*	73	·	·	·
CC(C)NC(=O)N[C@@H]1C=C[C@@H](CC(=O)NCCN2CCCC2)O[C@@H]1CO	-5	·	·	1	-1
O=[N+]([O-])c1ccc(CNc2ccc(Cl)cc2)s1	-8	·	-1	-53	30*
COc1ccc(SCC(=O)c2cc(C)c(OC(=S)N(C)C)c(C)c2)cc1	4	29	41*	·	·
O=C(CN1c2ccccc2S(=O)(=O)c2ccccc21)NCc1ccc(F)cc1	-1	8	2	-33*	-2
O=C(CSc1n[nH]c(=O)[nH]c1=O)NC1CCCCC1	4	-9	1	2	-3
CC1CCN(C(=O)/C=C/c2ccc(C(C)(C)C)cc2)CC1	·	27	5	-52	9
Cc1cc(C(=O)Nc2ccc(N3CCCCC3)cc2)no1	-7	2	?	6	2
O=C(N/N=C/c1sc(=O)n(-c2ccccc2)c1Cl)c1ccccc1	·	60	75*	-7	4
Cn1ccnc1SCC(=O)c1c[nH]c2ccccc12	32	14	55*	1	-12
COCC(=O)N1CC(=O)N2[C@@H](CO)[C@H](c3ccc(C#Cc4cccnc4)cc3)[C@@H]2C1	·	·	·	5	-5
COc1cccc(C(=O)Nc2cccc3ccccc23)c1OC	17	·	2	-20	-4
CC1CC(C)CN(C(=O)c2cc3ccccc3o2)C1 (stereo not drawn)	58*	44	5	-7	-1
COc1cc2c(cc1NC(=O)C(C)Sc1nc3ccccc3n1C)oc1ccccc12 (stereo not drawn)	·	-16	-4	·	·
Cn1c(=NC(=O)C2CCCCC2)sc2cc([N+](=O)[O-])ccc21	·	5	1	1	1
O=C(CSc1nc2ccccc2c(=O)n1NC(=O)c1ccccc1)c1ccccc1	-11	60	·	·	·
O=C(/C(=C/c1ccc(Cl)cc1)c1nc2ccccc2[nH]1)c1cccs1	76*	-95	·	·	·
Cc1noc(C)c1C(c1ccccc1)S(=O)(=O)c1ccccc1 (stereo not drawn)	-9	-8	·	·	·
O=C(C[C@H]1CC[C@H](NS(=O)(=O)c2ccc(F)cc2)[C@@H](CO)O1)NCc1ccccc1F	·	·	·	-1	-3
CCN(C(=O)COC(=O)c1cc(-c2ccc(C)o2)nc2ccccc12)C1CCS(=O)(=O)C1 (stereo not drawn)	·	8	2	14	-4
SMILES	esBAF inh	MITF act	Wnt bcat act	rRNA inh HTS	AF4-AF9 inh
COC(=O)c1ccc2nc(-c3cccc(Cl)c3)c(Cc3ccccc3OC)n2c1	17	·	-1	2	-1
CCCC(=O)N1CCN(c2ccc(NC(=O)c3ccc([N+](=O)[O-])o3)cc2Cl)CC1	·	-90	-22	-39*	7
COC(=O)c1ccc(C(=O)NN)cc1	-6	·	3	4	-2
O=C(c1ccco1)N1CCN(C(=S)NC2CC3CCC2C3)CC1 (stereo not drawn)	·	6	1	-6	-6
Nc1ccc(O)c(-c2nc3ccccc3s2)c1	31	1	2	·	·
CCCCn1cnc2cc(NCc3ccncc3)ccc21	7	-1	·	-1	·
N/C(=N\OC(=O)Cc1cccs1)c1ccccc1	72*	·	·	·	·
CN(C(=O)c1cc(-c2ccccc2)on1)C1CCCCC1	51*	174*	34*	-4	-1
CCOC(=O)N1CCN(C2=C(NS(=O)(=O)c3ccc(C)cc3)C(=O)c3ccccc3C2=O)CC1	1	-55	0	-2	1
CCOC(=O)N1CCN(C(=O)c2ccc3c(c2)ncn3C2CCCC2)CC1	-2	14	·	9	5
COc1cccc(C(=O)Nc2cccc(NC(=O)c3ccccc3Cl)c2)c1	17	·	-3	-12	0
O=[N+]([O-])c1cc(-c2nnc(N3CCOCC3)c3ccccc23)ccc1N1CCOCC1	·	-11	-6	-35*	7
CN1CCN(/N=C/c2ccc(-c3ccccc3)cc2)CC1	35	?	12	-3	35*
O=C(c1cc2cc(Br)ccc2o1)N1CCCC1	39*	16	7	-11	-4
CS(=O)(=O)Nc1cccc(-c2cnc3ccccc3n2)c1	32	98*	15	-8	-1
CC(OC(=O)C1=NN(c2ccccc2)C(=O)CC1)C(=O)NC1CCCCC1C (stereo not drawn)	0	4	-2	-3	0
O=C1NC(CCc2ccccc2)C(=O)N1Cc1ccc(Br)cc1 (stereo not drawn)	·	-12	-1	9	-3
Cc1ccnc(NC(=O)CNC(=O)c2ccco2)c1	19	5	-2	8	-2
O=C(Nc1ccccc1)OCCOc1cccc(Br)c1	11	·	16	-11	-2
Cc1ccc(O)c(NC(=O)c2cc(-c3cccs3)on2)c1	52*	122*	-12	3	-3
CC(C)C1N=C(c2ccc3c(c2)OCO3)CC(c2ccccc2O)N1 (stereo not drawn)	47*	19	·	·	·
O=C1NC[C@H](CCCCN2C[C@H](Cc3ccccc3)N(CC3CCCCC3)C(=O)C2=O)N(CCc2ccc(O)cc2)C1=O	·	·	-5	-21*	1
COc1ccc(Nc2nc(-c3cccs3)cs2)c(OC)c1	53*	·	·	·	·
Cc1ccc(OCc2ccccc2C)c([N+](=O)[O-])n1	11	27	2	-7	-19
CCOC(=O)N1CCN(C(=O)c2ccc3oc(CCc4ccccc4)nc3c2)CC1	22	·	0	0	-2
O=C(Cn1cnc2ccccc2c1=O)Nc1ccc2c(c1)OCO2	57*	41	15	-8	2
COc1ccccc1-n1nnnc1SCC(=O)NCC1(N2CCOCC2)CCCCC1	0	5	0	0	27*
